About 13,000 (3.2%) of roughly 400,000 compounds were called active. Not shown: some 18% with an inconclusive outcome. The sample holds actives, similar compounds and a random draw of the others, so the mix is not that of the screen. A number with no mark means an inactive call. Calls follow the shape of the dose curve; as a rule, active = well fitted cell-killing curve with a large enough effect; inconclusive = small, poorly fitted or top-dose-only effect, or effect the other way; inactive = flat fitted curve, though single readings scatter.
Assay: qHTS assay for MDR1-selective chemotherapeutics: Primary screen using the drug-selected MDR subline cells KB-V1; also: nearly all actives have a fitted effect of over 60% in size
Conditions: KB-V1 MDR cells viability, CellTiter-Glo, 72 h; series mostly up to 46.1 µM; activity change, negative = cytotoxicity: at the top concentration
Procedure, shortened: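 Cells of the MDR subline KB-V1 are plated, dosed with compound at multiple concentrations, and incubated 72 h at 37 degrees C; CellTiter-Glo is then added and luminescence read after 10 min.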
% is scaled to controls: 0 for no effect and ±100 for the full control effect; potency is read from the fitted curve at half-maximal effect.

Structure (SMILES)	activity change, negative = cytotoxicity [%]	Potency
COc1ccc(OC)c(NC(=O)C2CCCN2S(=O)(=O)c2ccc3c(c2)CC(C)N3C(C)=O)c1 (centres undefined)	-6.15	–
CC(=O)Nc1ccc(-c2ccnc3c2CC(C(=O)NC(C)C)O3)cc1 (centres undefined)	-3.89	–
CCS(=O)(=O)Nc1cc(C(=O)OC)ccc1C(=O)OC	12.8	–
NC(=O)CSc1nnc(-c2cccc(S(=O)(=O)N3CCOCC3)c2)o1	-1.06	–
Cc1cccc(OCC(=O)NCC(=O)N/N=C/c2ccc(N(C)C)cc2)c1	0.638	–
Cn1c(=O)c2c(nc(Oc3ccc(C#N)cc3)n2Cc2ccc(Cl)cc2Cl)n(C)c1=O	4.58	–
CCC(C(=O)Nc1c(C)cccc1C)n1c(-c2cc(C)cs2)nc2ccccc21 (centres undefined)	-20.7	–
Cc1nc2ccccn2c(=O)c1NC(=O)c1ccc(Br)o1	8.75	–
C/C=C/c1ccc(OCC(=O)OCC(=O)Nc2c(C)nn(-c3ccccc3)c2C)c(OC)c1	4.6	–
CCC(C(=O)OCC(=O)Nc1ccccc1-c1ccccc1)c1ccccc1 (centres undefined)	-12.5	–
COc1ccc(N(CCC#N)S(=O)(=O)c2ccc(Cl)cc2)cc1	–	16.4 µM (active)
C[C@H](CO)N1C[C@H](C)[C@H](CN(C)C(=O)c2ccncc2)OCc2ccccc2-c2c(n(C)c3ccccc23)C1=O	0.888	–
CC(C)Cn1c(N)c(C(=O)NCc2cccs2)c2nc3ccccc3nc21	–	10.3 µM (active)
CCCNC(=O)C1(C)CCN(C(=O)c2ccccc2OC(F)(F)F)C1 (centres undefined)	16.4	–
COc1ccc(CCNc2nc(-c3ccc(F)cc3)cc(C(F)(F)F)n2)cc1OC	0	–
CCCCNC(=O)c1ccccc1NC(=O)C1=C(C)OCCS1	-18.7	–
CN(C)/C=C/c1c(C#N)c(=O)ncn1Cc1ccccc1	-13.6	–
COc1ccccc1OCC(=O)Nc1ccccc1C(=O)NC1CC1	-1.47	–
CCC(=O)Nc1sc(C(=O)Nc2ccccc2)c(C)c1C(=O)OC	-14.2	–
C=CCn1c(CCc2ccc(OC(C)C)cc2)n[nH]c1=S	-20.5	–
CCCCNC(=O)c1ccccc1NC(=O)c1ccccc1N(C)S(C)(=O)=O	–	23.1 µM (active)
COc1cc2ccccc2cc1C(=O)Nc1ccc(NC(=O)c2cccs2)cc1	-0.19	–
Cc1cc(Cl)ccc1OCCCC(=O)Nc1cccc(-n2cnnn2)c1	-0.681	–

Structure (SMILES)	activity change, negative = cytotoxicity [%]	Potency
CC1(C(=O)Nc2cccnc2)Cc2c(-c3ccccc3)ccnc2O1 (centres undefined)	0.0523	–
Cc1cccc(NC(=O)C2CCN(C(=O)NC3CCCCC3)CC2)c1	-27.3	–
c1ccc(CCN2CN=C(Nc3nc4ccccc4o3)NC2)cc1	–	13 µM (active)
O=C(c1ccc(Cn2cc([N+](=O)[O-])cn2)o1)N1CCCC1	-1.32	–
O=C1CCC[C@@H]2C[C@@]3(C[C@@H]4CCN1[C@H]24)Nc1ccccc1NC3=NCc1ccccc1	-4.8	–
Cc1ccccc1CN1C(=O)CSCC1(C)C(=O)Nc1c(C)cccc1C (centres undefined)	-18	–
COC(=O)c1cc(NC(=O)CCS(=O)(=O)c2cc(Br)cc3c2N(C(=O)C2CC2)CC3)cc(C(=O)OC)c1	7.94	–
O=C1c2ccccc2C(=O)N1CCC#Cc1ccc2cc(C3(O)CCCCC3)oc(=O)c2c1	4.63	–
N#Cc1ccc(-c2ccc3nccn3c2)cc1	-0.62	–
CN(C)Cc1cn(-c2ccccc2)nc1-c1ccccc1	-7.78	–
CC12CCC(C(=O)N(c3cccc(Cl)c3)C1=O)C2(C)C (centres undefined)	-8.2	–
Cc1nc(Cl)cc(N/N=C/c2ccccc2)n1	-7.94	–
COc1ccc(NC(=O)c2ccco2)cc1NC(=O)COc1ccc(C)c(C)c1	-4.24	–
COc1cccc(C(NC(C)=O)c2nc(-c3ccccc3OC)cs2)c1 (centres undefined)	-18.7	–
Cc1cc(C)c2cc(CN(Cc3cccs3)Cc3nnnn3CC3CCCO3)c(=O)[nH]c2c1 (centres undefined)	–	16.4 µM (active)
Cc1ccc(S(=O)(=O)/N=C2\C=C(NS(=O)(=O)c3ccc(C)cc3)C(=O)c3ccccc32)cc1	-17	–
CCc1nc2nc(C)cc(Nc3ccc(F)c(Cl)c3)n2n1	1.62	–
O=C(NCCc1csc(-c2ccccc2)n1)c1ccccc1F	–	20.6 µM (active)
CC(C)CN1C(=O)CN(S(C)(=O)=O)CC1(C)C(=O)NCc1ccccc1 (centres undefined)	10.6	–
CCN(CC(=O)Nc1ccccc1OC)C(=O)CC1CC2CCC1C2 (centres undefined)	–	16.4 µM (active)
Cc1cccc(-c2nc(SCC(=O)Nc3cc(C)on3)c3c(=O)n(C)c(=O)n(C)c3n2)c1	8.61	–
O=C(Cc1ccccc1)N/N=C/c1ccc(Cl)cc1Cl	–	23.1 µM (active)
Cc1ccc(S(=O)(=O)N(C)CC(=O)NCC(c2ccc(F)cc2)N2CCOCC2)cc1 (centres undefined)	-1.34	–

Structure (SMILES)	activity change, negative = cytotoxicity [%]	Potency
O=C(CN1CCN(S(=O)(=O)c2ccc(Cl)s2)CC1)NCc1ccc(Cl)cc1	–	3.66 µM (active)
CCOc1ccc(NC(=O)Nc2cc(C)ccc2OC)cc1	–	14.6 µM (active)
COc1cccc(OC)c1C(=O)Nc1sc2c(c1C(N)=O)CCCC2	-18.8	–
Cc1cccc(C(=O)Nc2ccccc2N2CCN(c3ccc(F)cc3)CC2)c1	-30.1	–
CCC(=O)Nc1c(S(=O)(=O)c2ccccc2)c2nc3ccccc3nc2n1Cc1ccccc1	–	4.11 µM (active)
Cc1ccc(C(=O)NNC(=O)OC(C)(C)C)c(Cl)c1	15.5	–
COC(=O)c1scc(-c2ccc(C)cc2)c1S(=O)(=O)Nc1cc(Cl)c(OC)cc1OC	-3.69	–
COc1ccc(S(=O)(=O)N2CCN(CC(=O)N3c4ccccc4CC3C)CC2)cc1OC (centres undefined)	-22.6	–
Cc1cc(C)cc(NS(=O)(=O)c2ccc(Oc3ncc(C(F)(F)F)cc3Cl)cc2)c1	–	16.4 µM (active)
COC(=O)c1ccccc1N=NNc1ccc([N+](=O)[O-])cc1	8.27	–
N#CCSc1nc2c(c(=O)n1Cc1ccccc1)C1(CCCC1)Cc1ccccc1-2	-15.3	–
COc1ccc(CNS(=O)(=O)c2cc(-c3cc(C)no3)ccc2C(C)C)cc1	–	13 µM (active)
O=C(Nc1ccn(Cc2ccccc2)n1)c1cccc(F)c1	0	–
COc1ccc(C=C2CCC3C(CCCC34OCCO4)C2=O)cc1 (centres undefined)	-14.5	–
COc1cc(CNCCSc2nnnn2C)ccc1OCc1ccc(Cl)cc1Cl	0	–
Cc1ccc(C(=O)c2c(NC(=O)c3ccccc3)sc(C)c2C)cc1	–	9.2 µM (active)
CCC(C)N(c1ccc(/C=C/c2ccnc3ccccc23)cc1)C(C)CC (centres undefined)	-1.86	–
O=C(COC(=O)CCc1c[nH]c2ccccc12)Nc1cccc(Cl)c1	19.9	–
CC(C)n1ncc2c(C(=O)N3CCN(Cc4cccs4)CC3)cc(C3CC3)nc21	-27.5	–
CN(CCO)C(=O)c1nc[nH]c1C(=O)N(C)Cc1ccccc1	-5.16	–
CCOCCCNCc1cc(Br)ccc1OCC	-3.55	–
COC(=O)c1ccc(C(=O)OC)c(NC(=S)N2CCN(c3cc(Cl)ccc3C)CC2)c1	–	20.6 µM (active)
COc1ccc2nc(N3CCCC(O)C3)c(C#N)cc2c1 (centres undefined)	20.8	–
